Screening data from PubChem BioAssay.
Shown are actives, neighbours in structure and some others; about 3.6% of the full set was active somewhere.
mHTT-CaM PPI inh: inhibitors of human mutant huntingtin-calmodulin interaction | P42858 | AlphaScreen His-mHTT/GST-CaM binding, luminescence | inhibition, % at 15 µM | hit rate 3.6% among 190,000;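 note: 0% = both proteins with DMSO and 100% = one protein alone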
Pf apPOL inh: Pf-apPOL DNA polymerase inhibition | Recombinant Pf-apPOL, molecular beacon fluorescence, 1.5 h | inhibition, % at 10 µM | hit rate 0.25% among 210,000 | AID 1794808
Starred values were filed as active, the others as inactive; nt = no result given. Cut-off read from the data, not from the text of the source: active = inhibition above about 50%; inactive = the rest.

SMILES | mHTT-CaM PPI inh | Pf apPOL inh
O=C(Nc1ccccc1C(F)(F)F)N1CCC2(CC1)Nc1cc(F)ccc1-n1cccc12 | 36.6 | 4.7
CCN1CCC(CCNC(=O)C2CCc3sc(C(=O)N4CCOCC4)cc3C2)CC1 (stereo unspecified) | 1.5 | -5.2
COc1cc(/C=C2/NC(=O)N(Cc3ccc(Cl)cc3)C2=O)cc(Br)c1O | 39.0 | 0.5
Cc1cc(/C=C2\SC(=O)NC2=O)c(C)n1-c1ccc(I)cc1 | 12.0 | 7.4
Nc1sc(SCC(=O)Nc2nccs2)nc1-c1ccccc1 | 32.4 | -5.0
CC1=NN(c2nn[nH]n2)C(=O)/C1=C\c1cccs1 | 100.2* | nt
N#CC1=C(N)OC2=C(C(=O)CC(c3ccccc3)C2)C1c1c[nH]c2ccccc12 (stereo unspecified) | 58.1* | 2.9
O=C(CCC(=O)N1CC2CCCN2c2ccccc21)NCCN1CCCC1 (stereo unspecified) | 68.3* | -5.2
COc1ccc(CN2CCN(c3ccc(C(C)=O)cc3)CC2)cc1OC | 4.4 | 0.4
Cc1ccc(Cc2c(C)nc3c(C(=O)NCCC(C)C)c[nH]n3c2=O)cc1 | 14.0 | -7.9
CCCN(CCC)S(=O)(=O)c1ccc(C(=O)NNC(=S)NC2CC3CCC2C3)cc1 (stereo unspecified) | nt | -87.8
Cc1ccc(C(=O)N2CCC(CCNS(=O)(=O)c3c(C)noc3C)CC2)cc1 | 61.9* | -0.6
O=c1ccc(-c2ccc(F)cc2)nn1CCc1nc(-c2ccc(Cl)cc2)no1 | 17.8 | -3.0
Cc1c(C=O)c(C=O)c(C)n1-c1ccc(N(C)C)cc1 | 4.5 | -4.2
CN(C)c1ccc(C2C(C#N)=C(N)N(c3ccc(Cl)cc3)C3=C2C(=O)CCC3)cc1 (stereo unspecified) | 99.0* | -3.8
O=C(Nc1cccc2cccnc12)c1ccccc1O | -34.0 | 1.0
COc1ccccc1OCC(=O)Nc1ccc(C(C)=O)cc1 | -3.5 | 8.2
COc1cccc(C(=O)Nc2c3c(nn2-c2cccc(C)c2)CSC3)c1 | 53.0* | -79.9
C=CCn1c(=N)c(C#N)cc2c(=O)n3cccc(C)c3nc21 | -7.0 | -6.5
CC1C(=O)N(Cc2cn(Cc3ccco3)nn2)CCS(=O)(=O)N1Cc1ccc(-c2ccncc2)cc1 (stereo unspecified) | 29.5 | 8.9
CC1(C)NC(=O)N(CC(O)CN(c2cccc([N+](=O)[O-])c2)S(=O)(=O)c2ccccc2)C1=O (stereo unspecified) | -0.3 | -6.3
CN1CCN(c2ccc([N+](=O)[O-])c(Sc3cccc4cccnc34)c2)CC1 | 35.4 | -1.3
CCN(CC)c1ccc(/C=C2/C(=O)N(c3ccc(C)c(C)c3)N=C2C)cc1 | 86.0* | -1.1
Cc1[nH]nc(-c2ccccc2)c1Br | -8.7 | 1.9
O=C(NCc1ccccn1)c1nc2ccccn2c1-c1ccc(F)cc1 | 3.1 | -6.8
SMILES | mHTT-CaM PPI inh | Pf apPOL inh
CCc1nc(-c2nnn(-c3ccc(C)cc3)c2C)no1 | -12.4 | -2.0
COc1ccc(CNC(=O)c2nc(-c3ccc(C)cc3)n3c2CCCCC3)cc1 | 54.2* | -2.1
Cc1ccc(CNC(=O)c2cnn3c(C)c(Cc4cccc(Cl)c4)c(C)nc23)cc1 | 4.0 | -5.4
O=C(Nc1nnc(C2CC(=O)N(c3ccccc3)C2)o1)c1ccccc1F (stereo unspecified) | 13.5 | -2.3
Nc1cc(Br)cc2cccnc12 | -5.3 | 5.6
O=Cc1[nH]c2ccccc2c1Nc1ccc([N+](=O)[O-])cc1 | 100.2* | -2.0
O=C(NCc1ccc(F)cc1)c1ccc(NC(=O)N2CC3CCCN3c3ccccc32)cc1 (stereo unspecified) | 54.1* | -0.8
Cc1cc(N2CCN(C)CC2)nc2ccc(NC(=O)c3cc(-c4ccco4)nc4ccccc34)cc12 | 57.0* | 5.3
O=C(c1cccs1)N1CCCC(c2ccnc(Nc3ccccc3F)n2)C1 (stereo unspecified) | 29.7 | -1.2
CN(C)c1ccc(C2CC(c3ccccc3)=NN2C(=O)c2ccc(F)cc2)cc1 (stereo unspecified) | 13.0 | 1.4
O=S(=O)(NCCCc1nc2ccccc2[nH]1)c1ccc(Cl)cc1 | -2.0 | -7.4
CCN(CCCNC(=O)c1cn(C)c(=O)c2c1c1ccccc1n2C)c1cccc(C)c1 | -1.0 | -1.8
COc1ccccc1C(=O)Nc1ccc(-c2nc3ncccc3o2)cc1 | 25.0 | 6.4
COc1cc2c(cc1OC)C(COc1ccccc1OC)N(C(C)=O)CC2 (stereo unspecified) | -6.7 | -0.3
COc1ccc(CCNC(=O)CCN2N=C(c3ccc(C)cc3)CCC2=O)cc1OC | 87.0* | -16.4
COc1ccc(NC(=O)C2CC(=O)N(c3ccc4oc(C)nc4c3)C2)cc1Cl (stereo unspecified) | -4.2 | -2.1
CC(=O)N1CCc2cc(N3CC(C(=O)NCc4cccc(F)c4)CC3=O)ccc21 (stereo unspecified) | 0.7 | -5.3
O=[N+]([O-])c1cc2c(cc1C=Nc1ccc(O)c(-c3nc4ccccc4[nH]3)c1)OCO2 | 65.0* | 4.3
COc1ccccc1-c1cc2c(c3c1ccn3C)C1CCC2O1 (stereo unspecified) | 22.8 | -0.8
Cc1cccc(NC(=O)CCc2cccc3[nH]ccc23)c1 | 7.4 | 2.7
O=C1Nc2ccc(F)cc2/C1=C\c1c(Cl)cccc1Cl | 100.0* | -3.4
CCOC(=O)c1c(Nc2ccccc2F)sc(C(=O)c2ccc(Cl)cc2)c1N | nt | -1.2
CC(CC(=O)N1CCN(c2cccc(Cl)c2)CC1)c1ccccc1 (stereo unspecified) | 21.8 | -16.2
CC(=O)N1N=C(c2ccc(Br)cc2)CC1c1ccc(N(C)C)cc1 (stereo unspecified) | 74.0* | -9.9
Cc1ccc(/C=C2\SC(N3CCC(C)CC3)=NC2=O)cc1 | 6.0 | -3.6
